Compounds with a hit are over-represented: about 6.7% of the library has one in this group of screens.
C diff growth: C. difficile growth inhibition; Clostridium difficile clinical isolate growth, OD600, 24 h; stronger effect = lower value; growth activity, negative = inhibition, % at 16 µg/mL (by protocol); actives 0.25% (n = 86,000);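 active = mean growth activity at or below -80% and every replicate also at or below -80%; inconclusive = mean at or below -80% but some replicate above -80%; inactive = mean growth activity above -80%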;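 note: 0% = DMSO wells and -100% = levofloxacin 16 µg/mL wells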
Pf Dd2 inh: P. falciparum Dd2 growth inhibition. SYBR Green, 72 h; stronger effect = lower value. AID 1159554. activity change, % at 10 µM. actives 2.3% (n = 94,000); in the data active = activity change below about -80%; inconclusive = no clear call, values can overlap the other calls
T cruzi growth-1: blocks T. cruzi growth in NIH3T3 culture; actives 5.9% (n = 77,000); inhibition, % at 8.34 µM; AID 624255; T. cruzi beta-gal in NIH3T3, GalScreen luminescence, 90 h;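 active = mean inhibition above about 93%, with at least 55% of replicates each passing it, limit read from the data, passing the limit was not always enough; inconclusive = only one of those two conditions holds; inactive = neither condition holds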
T cruzi growth-2: inhibitors of T. cruzi proliferation | shares compounds with T cruzi growth-1 | T. cruzi beta-gal in NIH3T3, GalScreen luminescence, 90 h | inhibition, % at 8.35 µM | actives 72% (n = 5,600) | AID 651739;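 active = mean replicate inhibition above about 95% and at least 55% of replicates individually reaching it, limit read from the data; inconclusive = only one of the two criteria is met; inactive = neither criterion is met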
T cruzi growth-3: inhibitors of T. cruzi proliferation; shares compounds with T cruzi growth-1; T. cruzi beta-gal in NIH3T3, GalScreen luminescence, 90 h; inhibition, % at 2.09 µM; actives 21% (n = 5,600); AID 651740;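 active = mean inhibition above about 95%, with at least 55% of replicates also reaching it, limit read from the data; inconclusive = meets just one of the two conditions; inactive = meets neither condition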;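 note: plate controls were neutral control median for no effect and positive control median for full effect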
NIH3T3 tox: NIH/3T3 (mouse) viability loss; NIH/3T3 viability, CellTiter-Glo ATP luminescence, 90 h; shares compounds with T cruzi growth-1; cytotoxicity (signal decrease), % at 8.35 µM; actives 14% (n = 5,600);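 active = mean signal decrease across replicates above about 35% based on untreated-well scatter, with enough replicates individually passing, limit read from the data; inconclusive = no rule stated though some were filed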;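 note: 0% = median of neutral control wells and 100% = median of positive control wells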
3T3 cytotox 2: NIH/3T3 (mouse) viability loss | shares compounds with T cruzi growth-1 | NIH/3T3 viability, CellTiter-Glo ATP luminescence, 90 h | inhibition, % at 24.9 µM | actives 56% (n = 5,600);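 active = mean loss of cell viability signal at or above a set limit, and enough replicates individually reaching it; inconclusive = meets only the mean limit or only the replicate share; inactive = meets neither condition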;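 note: 0% = median of neutral control wells and 100% = median of positive control wells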
Numbers without * were called inactive; ? = inconclusive; · = not tested or not shown.

SMILES | C diff growth | Pf Dd2 inh | T cruzi growth-1 | T cruzi growth-2 | T cruzi growth-3 | NIH3T3 tox | 3T3 cytotox 2
C[C@H]1CN([C@@H](C)CO)S(=O)(=O)c2ccc(C#Cc3cccc(F)c3)cc2O[C@H]1CN(C)C | 5.1 | -70.6 | -26.0 | · | · | · | ·
CCCNC(=O)N1CC2(CN(C(=O)c3cccnc3)C2)c2c([nH]c3cc(OC)ccc23)[C@H]1CO | · | -3.3 | · | · | · | · | ·
C[C@H](CO)N1C[C@H](C)[C@@H](CN(C)C(=O)C2CCCCC2)OCCCC[C@H](C)Oc2ccc(NC(=O)Nc3ccc(F)cc3)cc2C1=O | -0.6 | 0.9 | 84.1 | · | · | · | ·
C[C@@H]1CCCCO[C@@H](CN(C)S(=O)(=O)c2ccccc2)[C@H](C)CN([C@@H](C)CO)C(=O)c2cc(NC(=O)CCCN(C)C)ccc2O1 | 0.2 | 25.1 | -19.3 | · | · | · | ·
O=C(C[C@@H]1CC[C@H]2[C@@H](COC[C@@H](O)CN2Cc2ccc(Oc3ccccc3)cc2)O1)N1CCOCC1 | · | 0.6 | -10.2 | · | · | · | ·
CS(=O)(=O)N1[C@@H](C#N)[C@@H](c2ccc(C#CC3CCCCC3)cc2)[C@@H]1CO | 8.6 | 1.1 | 74.1 | · | · | · | ·
C[C@H](CO)N1C[C@H](C)[C@H](CN(C)Cc2cccnc2)Oc2cc(C3=CCCCC3)ccc2S1(=O)=O | 6.6 | -32.7 | · | · | · | · | ·
COc1ccc(CN(C)C[C@H]2Oc3ccc(NC(=O)Nc4cccc5ccccc45)cc3C(=O)N([C@H](C)CO)C[C@@H]2C)cc1 | -4.3 | 5.9 | -2.2 | · | · | · | ·
COc1ccc(S(=O)(=O)Nc2ccc3c(c2)C(=O)N([C@@H](C)CO)C[C@H](C)[C@H](CN(C)S(=O)(=O)c2ccc(Cl)cc2)OCCCC[C@@H](C)O3)cc1 | 5.0 | -60.9 | 98.8* | 103.8* | 84.3 | 9.7 | -22.9
O=C(Nc1ccc(Cl)cc1)N[C@H]1CC[C@@H](CCn2cc(C3(O)CCCC3)nn2)O[C@@H]1CO | · | -12.9 | -3.4 | · | · | · | ·
COC(=O)C[C@H]1C[C@H]2c3cc(NC(=O)c4ccc5c(c4)OCO5)ccc3O[C@H]2[C@@H](CO)O1 | -3.5 | 14.7 | 25.9 | · | · | · | ·
CC(C)NC(=O)N1CCCCN2[C@H](CO)[C@@H](c3ccc(C#C[C@H](C)O)cc3)[C@@H]2C1 | 0.5 | -77.6 | 106.1* | 46.9 | 24.5 | 11.4 | 24.5
C[C@H](CO)N1C[C@H](C)[C@@H](CN(C)Cc2ccc(Cl)c(Cl)c2)OCCCC[C@H](C)Oc2ccc(NC(=O)Cc3ccccc3)cc2C1=O | 8.0 | -73.9 | 65.4 | · | · | · | ·
CC=Cc1ccc2n(c1=O)C[C@H]1[C@H](CO)[C@@H](C(=O)NCc3ccccc3)[C@@H]2N1C (mixture of isomers) | -2.8 | 7.8 | 96.3* | 43.4 | 19.4 | 8.8 | 5.0
CCCN(C)C[C@H]1Oc2ncc(C#CCC(C)C)cc2C(=O)N([C@@H](C)CO)C[C@H]1C | 7.4 | 7.9 | · | · | · | · | ·
CC(C)C#Cc1ccc2c(c1)O[C@H](CN(C)C)[C@@H](C)CN([C@H](C)CO)S2(=O)=O | -0.1 | -7.4 | · | · | · | · | ·
C[C@@H]1CN([C@@H](C)CO)C(=O)c2cc(NC(=O)Nc3ccc(C(F)(F)F)cc3)ccc2O[C@@H](C)CCCCO[C@H]1CN(C)C(=O)C1CCCCC1 | 1.3 | -67.9 | 119.0* | 108.1* | 111.0* | 2.8 | 7.5
CO[C@@H](CN(C)Cc1cc(F)ccc1F)[C@@H](C)CN([C@H](C)CO)S(=O)(=O)c1ccc(C)cc1 | · | -37.8 | 44.2 | · | · | · | ·
COc1ccc(CN(C)C[C@H]2Oc3ccc(NS(=O)(=O)c4cn(C)cn4)cc3CC(=O)N([C@@H](C)CO)C[C@H]2C)cc1 | -12.0 | 10.3 | 6.5 | · | · | · | ·
COc1ccc(S(=O)(=O)N(C)C[C@@H]2Oc3cc(-c4ccccc4OC)ccc3S(=O)(=O)N([C@H](C)CO)C[C@@H]2C)cc1 | 6.1 | -50.0 | 126.8* | 109.7* | 81.6 | 32.1 | 63.2*
N#C[C@H]1[C@H](c2ccc(C3=CCCCC3)cc2)[C@H](CO)N1C(=O)NC1CCCCC1 | -24.8 | 20.3 | 100.6* | 97.3* | 100.9* | 10.3 | 69.1*
COc1ccc(CN(C)C[C@H]2Oc3ccc(NS(=O)(=O)c4ccc(C)cc4)cc3CC(=O)N([C@@H](C)CO)C[C@@H]2C)cc1 | -12.2 | -22.0 | 104.5* | 110.4* | 7.9 | 4.4 | 3.9
Cc1cccc(-c2ccc(C3[C@@H]4CN(C(=O)Nc5ccccc5)C[C@H]3N4)cc2)c1 (some centres undefined) | 54.9 | -15.4 | · | · | · | · | ·
CO[C@@H]1CN(C)C(=O)c2ccc(NC(=O)C3CC3)cc2OC[C@@H](C)N(C)C[C@H]1C | · | 10.1 | · | · | · | · | ·
COCC(=O)Nc1ccc2c(c1)C(=O)N(C)C[C@H](OC)[C@@H](C)CN(C(=O)c1cnccn1)[C@@H](C)CO2 | -5.0 | 24.1 | 30.8 | · | · | · | ·
SMILES | C diff growth | Pf Dd2 inh | T cruzi growth-1 | T cruzi growth-2 | T cruzi growth-3 | NIH3T3 tox | 3T3 cytotox 2
C[C@H]1CN([C@@H](C)CO)C(=O)c2cc(C#CC3CCCC3)cnc2O[C@@H]1CN(C)S(=O)(=O)c1cccc(F)c1 | -1.9 | -70.3 | 120.3* | 105.2* | 47.5 | 10.7 | 82.9*
O=C(Nc1ccccc1)N1C[C@@H]2N[C@H](C1)C2c1ccc(-c2cccnc2)cc1 (some centres undefined) | -5.0 | -9.0 | · | · | · | · | ·
COc1ccc(S(=O)(=O)N(C)C[C@H]2OCCCC[C@H](C)Oc3ccc(NS(=O)(=O)c4ccc(F)cc4)cc3C(=O)N([C@H](C)CO)C[C@H]2C)cc1 | 5.3 | -79.8 | 68.6 | · | · | · | ·
O=C(c1ccc(F)cc1)N1C[C@@H]2N[C@H](C1)C2c1ccc(-c2ccccc2F)cc1 (some centres undefined) | 70.9 | -32.4 | · | · | · | · | ·
CCc1csc(N2[C@@H](C#N)[C@@H](c3ccc(-c4cccc(F)c4)cc3)[C@@H]2CO)n1 | 4.6 | 5.7 | 99.7* | ? | 76.3 | 45.3* | 81.6*
COc1ccc(CN(C)C[C@H]2Oc3c(NC(=O)c4ccncc4)cccc3C(=O)N([C@@H](C)CO)C[C@@H]2C)cc1 | 4.2 | 1.3 | 99.9* | 94.6 | 79.6 | 11.8 | 37.4*
CN1c2ccc(-c3ccc(F)cc3)cc2[C@@H]2[C@@H](CCN2C(=O)Cc2cccnc2)[C@H]1CO | -0.9 | 6.0 | 115.4* | 116.9* | 102.9* | -9.1 | 3.5
O=C(NC1CCCC1)N1CCCCN2[C@H](CO)[C@@H](c3ccc(/C=C/c4ccccc4)cc3)[C@@H]2C1 | 15.5 | 1.6 | 107.3* | 99.7* | 101.2* | 19.9 | 103.6*
